The text below walks through data of PubChem BioAssay (NCATS).

The structures appear in SMILES notation. Calls of active or inactive are those of the source. Calls follow the shape of the full dose curve.

This assay in a line: qHTS drug screen for cell cycle checkpoint inhibitors in PARPi-resistant BRCA-mutant ovarian cancer cell lines. (AID 1963452). Conditions: PEO1/OlaR viability, CellTiter-Glo luminescence, 96 h, stronger effect = lower value. The text has this: Women's Malignancies Branch, Center for Cancer Research (CCR),
National Cancer Institute (NCI), National Institutes of Health (NIH), Bethesda, MD
Poly (ADP-ribose) polymerase inhibitors (PARPis) have changed the treatment paradigm in breast cancer gene (BRCA) - mutant high-grade serous ovarian carcinoma (HGSC). However, most patients eventually develop resistance to PARPis, highlighting an unmet need for improved therapeutic strategies. Using high-throughput drug screens, we identified ataxia telangiectasia and rad3-related protein/checkpoint kinase 1 (CHK1) pathway inhibitors as cytotoxic and further validated the activity of the CHK1 inhibitor (CHK1i) prexasertib in PARPi-sensitive and -resistant BRCA-mutant HGSC cells and xenograft mouse models. CHK1i monotherapy induced DNA damage, apoptosis, and tumor size reduction. We then conducted a phase 2 study (NCT02203513) of prexasertib in patients with BRCA-mutant HGSC. The treatment was well tolerated but yielded an objective response rate of 6% (1 of 17; one partial response) in patients with previous PARPi treatment. […] BRCA reversion mutation in previously PARPi-treated BRCA-mutant patients was not associated with resistance to CHK1i.
Among others, 1082 oncology drugs, both approved and investigational, were prioritized based on their status in clinical trial development. […] Drugs with average Z-AUC values less than -1.0 in all three cell lines were classified as "hits" resulting in 151 oncology drug hits. The screen also confirmed cross-resistance between olaparib and other PARPis (rucaparib, niraparib, and talazoparib) in PARPi-resistant PEO1/OlaR and PEO4.
[1] G. L. Lin, K. M. Wilson, M. Ceribelli, B. Z. Stanton, P. J. Woo, S. Kreimer, E. Y. Qin, X. Zhang, J. Lennon, S. Nagaraja, P. J. Morris, M. Quezada, S. M. Gillespie, D. Y. Duveau, A. M. Michalowski, P. Shinn, R. Guha, M. Ferrer, C. Klumpp-Thomas, S. Michael, C. McKnight, P. Minhas, Z. Itkin, E. H. Raabe, L. Chen, R. Ghanem, A. C. Geraghty, L. Ni, K. I. Andreasson, N. A. Vitanza, K. E.Warren, C. J. Thomas, M. Monje, Therapeutic strategies for diffuse midline glioma from high-throughput combination drug screening. Sci. Transl. Med. 11, (2019).
[2] T. M. Yamamoto, A. McMellen, Z. L. Watson, J. Aguilera, R. Ferguson, E. Nurmemmedov, T. Thakar, G. L. Moldovan, H. Kim, D. M. Cittelly, A. M. Joglar, E. P. Brennecke, H. Wilson, K. Behbakht, M. J. Sikora, B. G. Bitler, Activation of Wnt signaling promotes olaparib resistant ovarian cancer. Mol. Carcinog. 58, 1770 - 1782 (2019).
PROTOCOL TABLE (as described by Inglese J, Shamu CE and Guy RK. 2007)
SEQUENCE No. (e.g., 1, 2, 3, etc.); […] (e.g., Cells, Incubation, Reagent, etc.); VALUE; DESCRIPTION.
1; Compounds; 20nL; 1536-well white tissue culture-treated plates.
2; Cells; 5 uL; PEO1, PEO4, and PEO1/OlaR cells at 600 cells per well.
3; Incubation; 96 hr; 37C, 95% humidity, 5% CO2.
4; Reagent; 3 uL; CellTiter-Glo (Promega).
5; Incubation; 15 min; room temperature.
6; Detection; Luminescence, PHERAstar (BMG Labtech) plate reader.
NOTES (numbers refer to Sequence numbers above)
1. MIPE 5.0 compounds were acoustically dispensed by Echo Acoustic Liquid Handler (Beckman Coulter Life Sciences). Each compound was plated at an 11-point concentration range with 1:3 dilution. Bortezomib, a proteasome inhibitor (final concentration, 20 uM), was used as a positive.
2. PEO1, PEO4, and PEO1/OlaR were trypsinized and dispensed in 5 uLof growth medium using a Multidrop Combi dispenser at a density of 600 cells per well to allow compounds to be present during the exponential growth phase.
3. Plates were incubated for 96 hours at standard incubator conditions and covered by a stainless steel gasketed lid to prevent evaporation.
4. Three microliters of CellTiter-Glo (Promega) were added to each well.
5. Plates were incubated at room temperature for 15 min with a stainless-steel lid in place.
6. Luminescence readings were taken using PHERAstar (BMG Labtech). […]

Where [1] appears, read: measured here: PEO1 parental Z-AUC.

Regarding `C/C=C/C/C=C/CCC(=O)[C@H]1O[C@H]1C(N)=O`, the Z-AUC was -0.297 (inactive). Moreover, the Z-AUC under setting [1] is -0.147. Moreover, the Z-AUC (measured here: PEO4 Z-AUC) was -0.049.
For `Cc1noc(C)c1-c1ccc(-c2cc(C(N)=O)c(NC(N)=O)s2)c(O[C@H]2CCNC2)c1` the same measures were -0.139 (inactive), -0.81 and -0.908.
In the case of `CC[C@H](NC(=O)[C@H](C)NC)C(=O)N1C[C@@H](O)C[C@H]1Cc1c(-c2[nH]c3cc(F)ccc3c2C[C@@H]2C[C@H](O)CN2C(=O)[C@H](CC)NC(=O)[C@H](C)NC)[nH]c2cc(F)ccc12`, the Z-AUC was 1.52 (inactive). Under setting [1], the Z-AUC was 1.38. Besides, the Z-AUC (measured here: PEO4 Z-AUC) worked out at 0.68.
As for `COc1cc(N2CCN(C)CC2)ccc1Nc1ncc2c(n1)N(C)c1ccccc1C(=O)N2`, the Z-AUC is -0.466 (inactive). Further, the Z-AUC under setting [1] is -0.178. Also, under “measured here: PEO4 Z-AUC”, the Z-AUC was 0.52.
`CC(=O)O/N=C1/C(c2c(O)[nH]c3cc(Br)ccc23)=Nc2ccccc21`: the Z-AUC is -1.48 (inactive). Further, the Z-AUC under setting [1] is 0.461. In addition, for the setting “measured here: PEO4 Z-AUC”, the Z-AUC is -0.699.
On to `CCCS(=O)(=O)c1nc(NC2CC2)cc(-c2ccc3c(ccn3C3CC(C)(C)NC(C)(C)C3)c2)n1`, for which the Z-AUC is -1.38 (inactive). Moreover, under setting [1], the Z-AUC is -1.22. Moreover, under “measured here: PEO4 Z-AUC”, the Z-AUC was -1.57.
As for `N#Cc1cccnc1N1CCN(C(=O)c2cccc(Cc3n[nH]c(=O)c4ccccc34)c2)CC1`, the Z-AUC was -1.35 (inactive). Further, the Z-AUC under setting [1] was -2.79. In addition, the Z-AUC (measured here: PEO4 Z-AUC) was -1.63.
Take `Cc1ncc(NC(=O)c2cccc(C(F)(F)F)c2)cc1-c1cnc(OC2CCOCC2)c(N2CCOCC2)c1`: the Z-AUC is -1.52 (inactive). Also, under setting [1], the Z-AUC is -1.38. For the same compound, the Z-AUC (measured here: PEO4 Z-AUC) was -1.33.
As to `CO[C@H]1C[C@@H]2CC[C@@H](C)[C@@](O)(O2)C(=O)C(=O)N2CCCC[C@H]2C(=O)O[C@H]([C@H](C)C[C@@H]2CC[C@@H](OCCO)[C@H](OC)C2)CC(=O)[C@H](C)/C=C(/C)[C@@H](O)[C@@H](OC)C(=O)[C@H](C)C[C@H](C)/C=C\C=CC=C1C`, the Z-AUC was 0.703 (inactive). Also, the Z-AUC under setting [1] turned out to be 0.778. The Z-AUC (measured here: PEO4 Z-AUC) came out at 0.68.
As for `CCC[C@H](NC(=O)[C@@H]1[C@H]2CCC[C@H]2CN1C(=O)[C@@H](NC(=O)[C@@H](NC(=O)c1cnccn1)C1CCCCC1)C(C)(C)C)C(=O)C(=O)NC1CC1`, the Z-AUC was 1.49 (inactive). The Z-AUC under setting [1] worked out at 0.769. In addition, under “measured here: PEO4 Z-AUC”, the Z-AUC was determined as 0.725.
`Nc1cc(C(F)(F)F)c(-c2nc(N3CCOCC3)nc(N3CCOCC3)n2)cn1`: the Z-AUC was -0.884 (inactive). Further, the Z-AUC under setting [1] is -0.21. Also, where the note is “measured here: PEO4 Z-AUC”, the Z-AUC is -0.177.
For `Cc1ccc(Nc2cc(N[C@@H]3CCCC[C@@H]3N)nnc2C(N)=O)nc1C`, the Z-AUC is -0.241 (inactive). For the same compound, the Z-AUC under setting [1] is -0.11. Moreover, where the note is “measured here: PEO4 Z-AUC”, the Z-AUC turned out to be 0.345.
In the case of `C[C@]12CCCN1CC1=NNC(=O)c3cc(F)cc4[nH]c2c1c34`, the Z-AUC was -0.827 (inactive). Also, the Z-AUC under setting [1] was -0.713. Under “measured here: PEO4 Z-AUC”, the Z-AUC was 0.783.
Regarding `CC(C)(C)C[C@H]1N[C@@H](C(=O)NC2CCC(O)CC2)[C@H](c2cccc(Cl)c2F)[C@@]12C(=O)Nc1cc(Cl)ccc12` (some centres not stated), the Z-AUC was -0.139 (inactive). The Z-AUC under setting [1] was 0.559. In addition, the Z-AUC (measured here: PEO4 Z-AUC) came out at 0.282.
